Test results taken from PubChem BioAssay AID488896 (Broad Institute, 2010).
About 3,100 (0.97%) of roughly 320,000 compounds were called active.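 The calls were made as follows: active = mean replicate inhibition of at least 70% and a set share of replicates each scoring 70 or more; inconclusive = meets just one of the two criteria; inactive = fails both criteria.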 Shown is part of a subset that was picked to be rich in actives.

The compounds below were run against Scavenger receptor class B member 1 (Mus musculus) (UniProt Q61009) (assay: inhibitors of SR-BI mediated HDL lipid uptake, primary screen, ldlA[mSR-BI] cells, fluorescence, single point (AID 488896;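 also: 0% = median of neutral control wells and 100% = median of positive control wells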)). Details: ldlA[mSR-BI] CHO cells, DiI-HDL uptake fluorescence, 3 h; at 12.5 µM; hits give high values.
Scavenger receptor class B member 1 (Mus musculus), sequence (Q61009 whole entry, looked up): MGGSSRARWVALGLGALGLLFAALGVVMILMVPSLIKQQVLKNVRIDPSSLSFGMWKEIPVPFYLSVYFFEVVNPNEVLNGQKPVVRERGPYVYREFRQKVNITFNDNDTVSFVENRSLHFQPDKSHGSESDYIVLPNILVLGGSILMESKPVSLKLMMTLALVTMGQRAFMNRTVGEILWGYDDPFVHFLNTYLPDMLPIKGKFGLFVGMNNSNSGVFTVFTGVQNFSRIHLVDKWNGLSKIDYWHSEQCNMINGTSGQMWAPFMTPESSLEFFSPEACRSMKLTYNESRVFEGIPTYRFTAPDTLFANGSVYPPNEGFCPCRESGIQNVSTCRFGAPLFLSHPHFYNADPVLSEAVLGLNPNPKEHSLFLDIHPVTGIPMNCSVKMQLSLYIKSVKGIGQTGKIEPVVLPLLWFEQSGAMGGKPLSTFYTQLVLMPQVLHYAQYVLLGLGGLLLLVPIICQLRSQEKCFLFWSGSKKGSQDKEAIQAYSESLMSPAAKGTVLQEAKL

inhibition, active:
COc1cccc(/C=N/Nc2cc(C)nc(-c3ccccc3O)n2)c1O 84.7%
COc1ccc(N2CCC(CNC(=S)Nc3c(C)cccc3C)C2)cc1 (stereo not given) 80.7%
C/C(=N/NC(=O)c1ccc(NC(=O)c2ccc(F)cc2)cc1)c1ccccc1 88.8%
COC(=O)CCc1sc(Nc2ccc(Br)cc2)nc1-c1ccc(OC)cc1 87.4%
COc1cccc(C(=O)Nc2ccc(N3CCCC3)cc2)c1 80.4%
Cc1ccc(-n2c(SCC(=O)Nc3ncc(Cl)cc3Cl)nc3ccccc32)cc1 78.1%
COc1ccc(-n2c(SCC(=O)NCc3ccco3)nnc2-c2c[nH]c3ccccc23)cc1 71.4%
CCOc1ccc(C(=O)Nc2ccc(S(=O)(=O)NCC3CCCO3)cc2)cc1OCC (stereo not given) 82.5%
COc1ccc(/C=N/NC(=O)CNC(=O)c2ccc(S(=O)(=O)N3CCCC3)cc2)c(OC)c1 84.2%
COC(=O)c1c(NC(C)=O)sc(C(=O)Nc2ccccc2OC)c1C 71.5%
COc1ccc2nc(Nc3nc(-c4ccncc4)cs3)sc2c1 80.2%
O=C(NN=Cc1ccccc1O)NN=Cc1ccccc1O 79.8%
COc1cc(CNC2CCCC2)c(Br)cc1OCc1ccccc1 79.2%
Cc1ccc(OCC(=O)Nc2ccc(N3CCN(C(=O)c4ccco4)CC3)cc2)c(C)c1 78%
CCCCC(=O)Nc1nc(C)c(-c2csc(Nc3ccc(Cl)cc3)n2)s1 103%
N#C/C(=C\C1=C(N2CCOCC2)C(=C\c2ccccc2)/CC1)C(=O)Nc1ccccc1F 83.9%
Cc1c(Cl)c([N+](=O)[O-])nn1Cc1ccc(C(=O)N/N=C\c2cc(Cl)ccc2O)o1 129%
Cc1nc2ccc(NC(=O)c3cccc(S(=O)(=O)N4CCOCC4)c3)cc2s1 72.3%

inhibition, inactive:
O=C(NNc1nc(N2CCCC2)nc(N2CCCC2)n1)c1ccccc1 -25.2%
CCCOC(=O)c1[nH]c2c(c1C)C(=O)CC(c1cccs1)C2 (stereo not given) 59.1%
O=C1CC[C@@H]2CC3(C[C@@H]4CCN1[C@H]24)Nc1cc([N+](=O)[O-])ccc1NC3=NC1CCCCC1 (stereo not given in full) 1.95%
COc1ccccc1NC(=O)N(O)C1(C#N)CCCCC1 2.4%
O=C(OCCOc1ccccc1F)c1cc(S(=O)(=O)N2CCOCC2)ccc1F 12.6%
CC(=O)c1cccc(-c2ccc(CN3C(CC(C)C)C(=O)N(Cc4cn(CC5CCCCC5)nn4)CCS3(=O)=O)cc2)c1 (stereo not given) 48.8%
CN(C)C(=S)N=c1ssc(=S)n1Cc1ccco1 0.753%
NS(=O)(=O)c1ccc(CCNC(=O)c2ccc(Cl)c(S(=O)(=O)N3CCCCCC3)c2)cc1 32.8%
C=CCCC(=O)N1C[C@H]2CON(C)[C@H]2C[C@H]1c1cccc(Nc2ccccc2)c1 2.33%
COc1cccc2c1C(=O)c1c(O)c3c(c(O)c1C2=O)CC(O)(C(C)=NNC(=O)c1ccc(Cl)c(Cl)c1)CC3OC1CC(N)C(O)C(C)O1 (stereo not given) 33.2%
COc1cc(/C=C/CNC[C@H]2O[C@@H](n3cnc(C(N)=O)n3)[C@H](O)[C@@H]2O)ccc1O -8.12%
O=C(NC1=CC(=O)c2ccccc2C1=O)c1ccccc1 2.35%
Nc1ccc2c(c1)C(O)c1ccc(Cl)cc1-2 (stereo not given) -14.5%
O=C1COc2c1ccc(O)c2O -17.3%
COc1ccc2sc(-c3ccc(S(C)(=O)=O)cc3)c(C#Cc3cncn3C)c2c1 13.9%
Cc1ccc(C2=Nc3c(ccc4ccccc34)C(c3ccncc3)=NN2)cc1 2.19%
Cc1nc2ccccc2c(C(=O)O)c1-c1ccccn1 -15.2%
COc1ccc(/C=N/N=C2/C(=O)Nc3ccccc32)cc1O -2.91%
COc1ccc2c(c1)C(c1cccs1)=NNC(c1cccnc1)=N2 -13.8%
NC(=O)c1ncn([C@@H]2O[C@H](CNCc3cnc(N4CCOCC4)s3)[C@@H](O)[C@H]2O)n1 12%
CN(C)/N=C/c1cc(Cl)cc([N+](=O)[O-])c1O -14.6%
COC(=O)C1=CN(C)C=C(C(=O)OC)C1c1ccc(Cl)cc1Cl -0.162%
O=C(Nc1c(Br)cc2c(c1Br)Cc1ccccc1-2)C(F)(F)F 23.8%
O=C(O)c1ccccc1-c1ccccc1C(=O)Nc1nccs1 -17.5%
Cc1ccc(-c2csc(C(C#N)=C(O)CN3CCN(C(=O)c4ccco4)CC3)n2)cc1 4.1%
CCCCN1C(=O)/C(=C2/C=CC=CN2C)SC1=S 8.97%
CCOc1ccc(C(C)=O)cc1COC(=O)c1cnc(Cl)c(Cl)c1 -10.9%
O=C(NCC1(N2CCCCC2)CCCCC1)c1cccc(S(=O)(=O)Nc2ccccc2Cl)c1 -8.99%
CC(C)(C)C(=O)Nc1cccc(-c2ccc[nH]2)n1 -5.41%
Cc1ccc(OCC(=O)NC(C)c2ccccc2)cc1C (stereo not given) 0.888%
COc1cccc(/C=N/Nc2ccc(S(=O)(=O)Nc3ccccc3C(=O)O)cc2[N+](=O)[O-])c1O -4.5%
CC(C)Cn1cnc2c(SCc3ccc(Cl)cc3)nc(N)nc21 7.71%
CCN(CC)c1ccc(C(=O)N/N=C/c2ccc(N3CCOCC3)cc2)cc1 25%
Cc1ccc(C(=O)O)c(NC=O)c1OCc1ccccc1 -19.3%
CS(=O)(=O)c1ccc2nc(NC(=O)C3C4C=CC(C4)C3C(=O)O)sc2c1 (stereo not given) 5.33%
Cc1ccc(NC(=O)c2ccccn2)cc1S(=O)(=O)N1CCOCC1 -25.4%
O=C1C(Cl)=C(Oc2ccccc2)C(=O)c2ccccc21 13.1%
O=C(Nc1ccc(S(=O)(=O)N2CCOCC2)cc1)C1CCN(S(=O)(=O)c2ccc(Cl)cc2)CC1 -8.47%
OCC1(CO)CC2(C1)CC(CO)(CO)C2 -21.2%
Cc1ccccc1OCC(=O)Nc1ccc2c(c1)ncn2C 9.34%
Cc1[nH]n(-c2ccccc2)c(=O)c1/C=N/NC(=O)c1ccoc1C 69.6%
O=C(O)c1ccc(NN=CC2=C(N3CCOCC3)/C(=C/c3ccccc3)CC2)cc1 -13%
O=C(Cc1ccc(NC(=O)C2CCCN(C(=O)C3CCCCC3)C2)cc1)Nc1cccc(C(=O)N2CCCCC2)c1 (stereo not given) 43.2%
COc1ccccc1/C=N/Nc1nc(C)c(C(C)=O)s1 24.4%
Cc1cccc(NC(=O)c2cccc(S(=O)(=O)N3CCCC3)c2)n1 26.2%
CC/C(=C(/c1ccccc1)c1ccc(OCC[N+](C)(C)C)cc1)c1ccccc1 -44.1%
CC(=O)OC1CCC2C3CCC4=C(CC(F)C(=O)C4)C3CCC12C (stereo not given) 3.99%
O=[N+]([O-])c1ccc(N=NNc2ccc([N+](=O)[O-])cc2)cc1 -5.77%
Cc1cc(NC(=O)c2cc3ccccc3o2)no1 -18.7%
CN(C)c1ccc(C2N(C)C(=O)c3ccccc3N2C)cc1 (stereo not given) -4.86%
CCOc1ccc(NC(=O)c2ccc(NC(=O)COC(=O)c3ccc(NC(=O)CC#N)cc3)cc2)cc1 57.5%
COc1ccc(-c2c(C)cc3oc(=O)cc(-c4ccccc4)c3c2C)cc1F 68.3%
COc1ccccc1N1CCN(C(=O)c2cc3c(-c4ccc(Cl)cc4)nn(C)c3s2)CC1 58.4%
COc1ccc2nc(NC(=O)[C@@H]3CCCN3C(=O)c3cccs3)sc2c1 14.9%
O=C(O)c1ccc(/C=N/NC(=O)c2ccc(Br)cc2)cc1 -48.4%
COc1ccc(CNC(=O)CN2C(=O)c3ccccc3S2(=O)=O)cc1 -16.4%
Cc1ccc(NC(=O)c2ccc(S(=O)(=O)NCC3CCCO3)cc2)cc1C (stereo not given) 51.6%
COc1ccc(Cl)cc1NC(=O)c1oc(C)nc1C 10.4%
NC(=O)c1ccc(N2CCCC2)nc1 -0.443%
COC(=O)C1CC2=C(CC(C)(C)CC2=O)N(c2ccccc2)C1=O (stereo not given) -15.5%
CNc1nc(-c2ccccc2)cc(-c2ccccc2)n1 21.8%
COC(=O)Cc1nc2c(N)nc(N)nc2[nH]c1=O -15.9%
Cc1nc2ccc(N)nc2nc1C 22.1%
c1ccc(CNc2ncnc3[nH]ncc23)cc1 -13.5%
NC(=O)C1(Nc2ccccc2Cl)CCCC1 -5.33%
O=C(O)c1ccc(Cn2cnc3c(=S)nc[nH]c32)cc1 -20.4%
O=C1C(=O)N(c2ccccc2)C(c2ccccc2)C1c1ccccc1 (stereo not given) 3.47%
FC(F)(F)c1ccc(-c2cccc3c2C2CC3CCN2Cc2ccccc2)cc1 (stereo not given) -20.1%
COc1ccc(C(=O)Nc2ccc3nc(N4CCCCC4)cc(C)c3c2)cc1OC 44.3%
Cc1c(NS(=O)(=O)c2cccc(C(=O)Nc3ccc(SC(F)F)cc3)c2)c(=O)n(-c2ccccc2)n1C 10.9%
O=C1NCC(c2ccccc2)(c2ccccc2)C(=O)N1 -22.9%
O=C1c2ccccc2C(=O)N1CCCCCCN1C(=O)c2ccccc2C1=O 7.39%
